From the GenesisPotency data set
Screen size: about 1,300 compounds; about 35 (3%) were called active. Not shown: some 48% with an inconclusive outcome. Calls follow the shape of the dose curve; as a rule, active = well fitted inhibition curve with a large enough effect; inconclusive = small, poorly fitted or top-dose-only effect, or effect the other way; inactive = flat fitted curve, though single readings scatter. This excerpt belongs to a sample that is enriched for actives.

What follows are molecules tested against T1, ATP-dependent 6-phosphofructokinase, Trypanosoma brucei brucei (UniProt O15648) (assay: qHTS Validation Assay to Find Inhibitors of T. brucei phosphofructokinase (AID 485368)).
T1 sequence (whole entry): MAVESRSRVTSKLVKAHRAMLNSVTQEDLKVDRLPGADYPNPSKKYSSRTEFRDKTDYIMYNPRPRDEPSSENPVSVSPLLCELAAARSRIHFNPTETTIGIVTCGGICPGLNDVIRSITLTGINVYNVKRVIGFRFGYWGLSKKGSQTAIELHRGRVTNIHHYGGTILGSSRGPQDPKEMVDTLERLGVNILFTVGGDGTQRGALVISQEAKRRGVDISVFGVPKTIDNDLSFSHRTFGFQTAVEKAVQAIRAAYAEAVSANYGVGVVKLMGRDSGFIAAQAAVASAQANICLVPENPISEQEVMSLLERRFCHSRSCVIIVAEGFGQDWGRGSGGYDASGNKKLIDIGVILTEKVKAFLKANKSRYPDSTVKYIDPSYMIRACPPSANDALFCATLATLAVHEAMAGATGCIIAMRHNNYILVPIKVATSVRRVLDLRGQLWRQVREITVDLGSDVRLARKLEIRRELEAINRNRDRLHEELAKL
With `N.N.[Cl][Pt][Cl]` the outcome was “active”.
